For test [1], the system named is CRL-7250. Put plainly: Cytotoxic Profiling of Annotated Libraries Using Quantitative High-Throughput Screening (AID 1296008). For max response: % is set by controls: 0 for no effect and ±100 for the full control effect. Note: nearly all actives have a fitted effect of over 60% in size. Particulars: Five cell lines viability, CellTiter-Glo ATP luminescence, 48-72 h; max response: stronger effect = lower value. The method in brief:
(§1)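 Cytotoxicity was measured as CellTiter-Glo ATP luminescence, read after 10 min at room temperature. Compound treatment of the cells lasted 48 or 72 hr at 37 degrees Celsius in a qHTS format.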

In test [2] the test system is HaCat. The description is as above. To be noted: Five cell lines viability, CellTiter-Glo ATP luminescence, 48-72 h; max response: stronger effect = lower value. An outline of the steps: as §1
For test [3], the system named is KB-3-1. The test is described as above. To be noted: Five cell lines viability, CellTiter-Glo ATP luminescence, 48-72 h; max response: stronger effect = lower value. The method in brief: as §1
The test system of test [4] is MCC-13. The test can be described thus: qHTS assay to identify novel small-molecules to repurpose for Merkel cell carcinoma treatment (AID 1296009). Note: nearly all actives have a fitted effect of over 60% in size. To be noted: MCC and control cell lines, CellTiter-Glo viability, 72 h; series mostly up to 46 µM. The method in brief:
(§2)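 Cell viability, measured as CellTiter-Glo luminescence, was normalized between DMSO and no-cell wells. The cells had been exposed to 8- or 11-point compound dilutions for 72 hr at 37 degree celsius.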

Test [5] concerns MCC-26. Described as above. To be noted: MCC and control cell lines, CellTiter-Glo viability, 72 h; series mostly up to 46 µM. The method in brief: as §2
For test [6], the system named is MKL-1. Described as above. Particulars: MCC and control cell lines, CellTiter-Glo viability, 72 h; series mostly up to 46 µM. The method in brief:
as §2

Test [7] has as its system MKL-2. The description is as above. To be noted: MCC and control cell lines, CellTiter-Glo viability, 72 h; series mostly up to 46 µM. An outline of the steps: as §2
Test [8] has as its system UISO. The description is as above. To be noted: MCC and control cell lines, CellTiter-Glo viability, 72 h; series mostly up to 46 µM. The method in brief:
as §2

The subject of test [9] is WaGa. The description is as above. To be noted: MCC and control cell lines, CellTiter-Glo viability, 72 h; series mostly up to 46 µM. An outline of the steps:
as §2

Test [10] concerns C33A. The test can be described thus: Primary qHTS to identify gynecologic anti-cancer compounds using libraries of approved drugs and bioactive compounds (AID 1345084). Note: nearly all actives have a fitted effect of over 55% in size. To be noted: Gynecologic cancer cell panel viability, ATPlite luminescence, 48 h; series mostly up to 57.5 µM. An outline of the steps: (§3)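 Five-point cytotoxicity, 48 h drug exposure at 37 C, 5% CO2, on cells seeded 16 h beforehand. ATP content read by ATPlite luminescence.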

In test [11] the test system is CAOV3. The description is as above. To be noted: Gynecologic cancer cell panel viability, ATPlite luminescence, 48 h; series mostly up to 57.5 µM. An outline of the steps:
as §3

Test [12] relates to CASKI. The test is described as above. Particulars: Gynecologic cancer cell panel viability, ATPlite luminescence, 48 h; series mostly up to 57.5 µM. An outline of the steps:
as §3

The test system of test [13] is W2. The test can be described thus: qHTS profiling for inhibitors of Plasmodium falciparum proliferation (AID 504749). Note: nearly all actives have a fitted effect of over 60% in size. To be noted: P. falciparum in erythrocytes, SYBR Green DNA, 72 h; series mostly up to 28.7 µM. An outline of the steps:
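SYBR Green fluorescence of parasite DNA, read after lysis and overnight dark incubation, measured growth over 72 h in erythrocyte culture at 0.3% parasitemia and 2.5% hematocrit. Data normalised to DMSO and 0.29 uM artemisinin, with plate-drift correction.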

The subject of test [14] is HACAT. Put plainly: qHTS assay to identify novel small-molecules to repurpose for Merkel cell carcinoma treatment (AID 1296009). Note: nearly all actives have a fitted effect of over 60% in size. Particulars: MCC and control cell lines, CellTiter-Glo viability, 72 h; at 44.8 µM (top of the series) unless noted. The method in brief: as §2
The test system of test [15] is HEK293T. Described as above. To be noted: MCC and control cell lines, CellTiter-Glo viability, 72 h; at 44.8 µM (top of the series) unless noted. An outline of the steps:
as §2

In test [16] the test system is Es-2. Put plainly: Primary qHTS to identify gynecologic anti-cancer compounds using libraries of approved drugs and bioactive compounds (AID 1345084). Note: nearly all actives have a fitted effect of over 55% in size. Particulars: Gynecologic cancer cell panel viability, ATPlite luminescence, 48 h; series mostly up to 57.5 µM. An outline of the steps: as §3
Test [17] relates to NIH3T3. The test can be described thus: Cytotoxic Profiling of Annotated Libraries Using Quantitative High-Throughput Screening (AID 1296008). For max response: % is set by controls: 0 for no effect and ±100 for the full control effect. Note: nearly all actives have a fitted effect of over 60% in size. To be noted: Five cell lines viability, CellTiter-Glo ATP luminescence, 48-72 h; max response: stronger effect = lower value. The method in brief:
as §1

Test [18] relates to NIH3T3. Put plainly: qHTS assay to identify novel small-molecules to repurpose for Merkel cell carcinoma treatment (AID 1296009). Note: nearly all actives have a fitted effect of over 60% in size. Particulars: MCC and control cell lines, CellTiter-Glo viability, 72 h; at 44.8 µM (top of the series) unless noted. An outline of the steps: as §2
Test [19] has as its system HeLa. The test can be described thus: Primary qHTS to identify gynecologic anti-cancer compounds using libraries of approved drugs and bioactive compounds (AID 1345084). Note: nearly all actives have a fitted effect of over 55% in size. Particulars: Gynecologic cancer cell panel viability, ATPlite luminescence, 48 h; series mostly up to 57.5 µM. The method in brief:
as §3

The test system of test [20] is HEK293. Put plainly: Cytotoxic Profiling of Annotated Libraries Using Quantitative High-Throughput Screening (AID 1296008). For max response: % is set by controls: 0 for no effect and ±100 for the full control effect. Note: nearly all actives have a fitted effect of over 60% in size. Particulars: Five cell lines viability, CellTiter-Glo ATP luminescence, 48-72 h; max response: stronger effect = lower value. An outline of the steps: as §1

Each structure is given as a SMILES string. Several values for one entry are separate records, joined by “and”; a condition that tells them apart may be missing. Equal entries are not always repeated. Records with an inconclusive call do not appear. Some compounds were tested as several samples or in several runs, with calls that do not always agree. Activity calls are given as the source filed them. Calls come from the whole dose curve; as a rule, active = well fitted curve in the direction sought with a large enough effect; inconclusive = small, poorly fitted or top-dose-only effect, or another doubt; inactive = no such curve, though single readings can be large; an effect the other way counts as inactive or inconclusive.
Potency is the fitted concentration of half-maximal effect.

For `C[C@@H]1C[C@H]2[C@@H]3CCC4=CC(=O)C=C[C@]4(C)[C@@]3(Cl)[C@@H](O)C[C@]2(C)[C@@]1(OC(=O)c1ccco1)C(=O)CCl`, the max response in test [1] is -41.7% (inactive); in [2] it was -15.9% (inactive); in test [3], 4.51% (inactive) and 5.24% (inactive). For the same compound, the Potency result in [4], in [5], in [10], in test [11] and in [12] was “inactive” each time. Moreover, the Potency in [6] was 16.6 µM (active); in [7] it was 29.9 µM (active) and 18.7 µM (active); in [8] it was 20.9 µM (active); in [9], 16.6 µM (active).
With `NC(=O)c1cccnc1`, the Potency entry in test [13], in test [4], in [5], in [6], in test [7] and in [8] was “inactive” each time. The Potency entry in test [9], in test [10], in [12] and in test [16] was “inactive” throughout. The compound was classed as inactive in test [14] and in test [15].
For the compound `Nc1[nH]c(=O)ncc1F`, the Potency entry in test [13], in [10], in [11], in test [12] and in test [16] was “inactive” in each case.
For the compound `CC(C)(C)C(=O)OCOP(=O)(COCCn1cnc2c(N)ncnc21)OCOC(=O)C(C)(C)C`, the Potency in test [11] was 12.6 µM (active); in test [16], 7.08 µM (active). For the same compound, in test [12], the Potency result was “inactive”.
For `CCCOc1ccc(C(=O)OCCN(CC)CC)cc1N`, the max response in test [1] was -2.34% (inactive) and -3.98% (inactive); in [2] it was -1.58% (inactive) and 2.22% (inactive); in [3], -2.47% (inactive) and 5.78% (inactive). Further, the compound was called inactive in test [17], in test [15] and in [18]. Moreover, the Potency entry in [4], in test [6], in [7], in [8], in test [9] and in [10] was “inactive” throughout. In addition, the Potency result in test [11], in test [12], in test [16] and in test [19] was “inactive” in each case.
As to `CN1CCCC(n2nc(Cc3ccc(Cl)cc3)c3ccccc3c2=O)CC1` (stereo unspecified), the Potency in [13] was 6.01 µM (active); in [5], “inactive and 11.8 µM (active)”; in test [6], 1.48 µM (active); in test [7], 15 µM (active) and 418 nM (active); in test [8] it was 13.2 µM (active); in test [9], 0.296 µM (active). For the same compound, the max response in test [2] was 3.73% (inactive); in [3] it was -6.94% (inactive) and -2.19% (inactive); in test [17], 5% (inactive). In addition, the compound was called inactive in test [2] and in test [14]. Further, the Potency result in [4], in test [10], in test [11] and in [12] was “inactive” each time.
As to `CC(=O)[C@H]1CC[C@H]2[C@@H]3CCC4=CC(=O)CC[C@]4(C)[C@H]3CC[C@]12C`, in [20], the Potency was 16.6 µM (active). Besides, the max response in test [17] is -0.969% (inactive). Besides, the Potency result in test [4], in test [5] and in test [6] was “inactive” in each case.
Regarding `O=C(O)c1ccc(-n2nc(-c3ccccc3O)nc2-c2ccccc2O)cc1`, the max response in [2] is 2.92% (inactive). Also, the compound was classed as inactive in test [2] and in test [14]. Further, the Potency result in test [4], in [5], in test [11], in test [12] and in [19] was “inactive” each time. In addition, in [9], the Potency is 16.8 µM (active).
Regarding `CN1CCN(c2c(F)cc3c(=O)c(C(=O)O)cn(CCF)c3c2F)CC1`, the Potency result in test [13], in [10], in test [11], in [12], in test [16] and in test [19] was “inactive” throughout.
Turning to `Cc1ccc(S(=O)(=O)N[C@@H](Cc2ccccc2)C(=O)CCl)cc1`, the max response is -1.25% (inactive) in test [1] and 6.1% (inactive) in test [3]. For the same compound, the result in test [2], in [17], in [14] and in test [18] was inactive. Further, the Potency result in test [4] and in test [5] was “inactive” each time.

Source of the values: PubChem BioAssay (NCATS).
